# Measured values as given in PubChem BioAssay (EPA / NIEHS).
# Calls of active or inactive are those of the source. How the source made its calls: active means hit-call score of the fitted dose curve at least 0.9, where 1 is the maximum; inactive means score below 0.9.
# Target: Aryl hydrocarbon receptor (Homo sapiens) (UniProt P35869)
# Assay: ATG_Ahr_CIS: Attagene CIS-FACTORIAL HepG2 Assay for human Aryl Hydrocarbon Receptor (Ahr) (AID 2282930)
# Conditions: HepG2 AhR cis-factorial reporter transcription; actives raise or lower the signal
# Method in brief: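 HepG2 cells transiently transfected with cis-element-driven multiplexed reporter units; endogenous AhR activity read as reporter mRNA 24 h after dosing, via RT-PCR, 6-FAM labelling, HpaI digestion and capillary electrophoresis. Bidirectional fit relative to DMSO.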
# Aryl hydrocarbon receptor (Homo sapiens), sequence (P35869 whole entry, looked up): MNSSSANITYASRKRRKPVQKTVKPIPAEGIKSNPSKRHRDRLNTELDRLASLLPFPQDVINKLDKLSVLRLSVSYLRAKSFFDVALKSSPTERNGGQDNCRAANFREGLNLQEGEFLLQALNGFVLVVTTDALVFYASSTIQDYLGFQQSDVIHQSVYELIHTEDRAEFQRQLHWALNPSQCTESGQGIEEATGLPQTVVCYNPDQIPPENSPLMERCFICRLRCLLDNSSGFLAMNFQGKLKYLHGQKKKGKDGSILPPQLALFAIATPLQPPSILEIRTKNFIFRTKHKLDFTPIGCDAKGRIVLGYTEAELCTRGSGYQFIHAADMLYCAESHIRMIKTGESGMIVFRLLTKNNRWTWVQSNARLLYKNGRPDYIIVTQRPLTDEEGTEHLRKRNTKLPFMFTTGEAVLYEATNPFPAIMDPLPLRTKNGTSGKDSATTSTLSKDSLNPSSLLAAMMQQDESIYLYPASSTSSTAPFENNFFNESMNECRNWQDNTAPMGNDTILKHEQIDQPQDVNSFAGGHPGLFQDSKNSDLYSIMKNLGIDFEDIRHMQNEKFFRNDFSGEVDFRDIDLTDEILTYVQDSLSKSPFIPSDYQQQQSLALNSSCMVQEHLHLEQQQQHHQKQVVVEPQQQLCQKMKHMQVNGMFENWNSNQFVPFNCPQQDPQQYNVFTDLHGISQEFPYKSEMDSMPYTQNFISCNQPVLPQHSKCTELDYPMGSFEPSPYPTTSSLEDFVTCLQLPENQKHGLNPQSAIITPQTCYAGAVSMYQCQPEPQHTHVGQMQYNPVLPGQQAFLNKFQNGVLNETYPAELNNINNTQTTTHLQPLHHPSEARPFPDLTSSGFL
Structure (SMILES),outcome,AC50
Nc1ccc(-c2ccc(N)c(N)c2)cc1N,inactive,
CCOP(O)OCC,inactive,
C#CC1(O)CCCCC1,inactive,
O=c1[nH]c(Cl)c(Cl)cc1Cl,,13.8 µM (active)
CCC(C)c1cc(C(C)(C)C)cc(-n2nc3ccccc3n2)c1O (stereo not drawn),inactive,
[CH3][Sn]([Cl])([Cl])[Cl],inactive,
Nc1c(Cl)c(Cl)c(Cl)c(Cl)c1Cl,,31.4 µM (active)
COC(=O)c1ccccc1S(=O)(=O)NC(=O)Nc1nc(C)cc(C)n1,inactive,
Nc1ccccc1C(=O)OCCc1ccccc1,,10 µM (active)
N#Cc1cccc(C#N)c1,inactive,
O=C(O)CCCc1ccc(N(CCCl)CCCl)cc1,inactive,
Nc1cc(Cl)cc(Cl)c1,inactive,
COc1ncc(F)c2nc(S(=O)(=O)Nc3c(F)cccc3F)nn12,inactive,
COC(C)(C)CCC[C@H](C)C/C=C/C(C)=C/C(=O)OC(C)C,inactive,
[CH3][Sn]([CH3])([Cl])[Cl],inactive,
BrCBr,inactive,
CCc1cccc(C)c1N(C(=O)CCl)[C@@H](C)COC,inactive,
O=P1(NCCCl)OCCCN1CCCl (stereo not drawn),inactive,
CC(Cc1ccc(C(C)(C)C)cc1)CN1C[C@@H](C)O[C@@H](C)C1 (stereo partly drawn),,33.4 µM (active)
O=C(O)c1cc[c]([Hg][Cl])cc1,inactive,

Structure (SMILES),outcome,AC50
C[N+](C)(C)CC(=O)O,inactive,
O=S(=O)(c1ccccc1)c1ccccc1,inactive,
Clc1ccc(-c2ccccc2)cc1,inactive,
CN(C)C(=O)C(c1ccccc1)c1ccccc1,inactive,
C=CCc1ccc(OC(=O)Cc2ccccc2)c(OC)c1,inactive,
O=P(O)(Oc1ccccc1)Oc1ccccc1,inactive,
CC1CCCC1.[C-]#[O+].[C-]#[O+].[C-]#[O+].[Mn],,12.5 µM (active)
O=C(O)COc1ccccc1,inactive,
[Cl][Sb]([Cl])[Cl],inactive,
CCC(=O)c1ccc(Cl)cc1,inactive,
Cc1ccc(N(SC(F)(Cl)Cl)S(=O)(=O)N(C)C)cc1,inactive,
CC1(C)CC(=O)CC(C)(C)N1[O],inactive,
SCc1ccco1,inactive,
O=CNC(N1CCN(C(NC=O)C(Cl)(Cl)Cl)CC1)C(Cl)(Cl)Cl (stereo not drawn),inactive,
Oc1cc(Cl)ccc1Cl,inactive,
O=[N+]([O-])c1cc(C(F)(F)F)c(Cl)c([N+](=O)[O-])c1Cl,inactive,
C[C@]12CCC(=O)C(O)=C1CC[C@@H]1[C@@H]2CC[C@]2(C)C(=O)CC[C@@H]12,,31.2 µM (active)
CSc1nc(N=[N+]=[N-])nc(NC(C)C)n1,inactive,
O=[N+]([O-])O.O=[N+]([O-])O.[Cd],inactive,

# Tested on: not listed separately
# Assay: ATG_AP_1_CIS: Attagene CIS-FACTORIAL HepG2 Assay for human Activator Protein 1 (AP-1) (AID 2282931)
# Conditions: HepG2 Attagene cis-factorial AP-1 reporter mRNA; actives raise or lower the signal
# Method in brief: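 HepG2 cells transiently transfected with cis-element-driven reporter transcription units, dosed for 24 hours. Reporter mRNA measured by RT-PCR, 6-FAM labelling, HpaI digestion and capillary electrophoresis. Bidirectional fitting against DMSO baseline.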
Structure (SMILES),outcome,AC50
Nc1ccc(-c2ccc(N)c(N)c2)cc1N,inactive,
CCOP(O)OCC,inactive,
C#CC1(O)CCCCC1,inactive,
O=c1[nH]c(Cl)c(Cl)cc1Cl,inactive,
CCC(C)c1cc(C(C)(C)C)cc(-n2nc3ccccc3n2)c1O (stereo not drawn),inactive,
[CH3][Sn]([Cl])([Cl])[Cl],inactive,
Nc1c(Cl)c(Cl)c(Cl)c(Cl)c1Cl,inactive,
COC(=O)c1ccccc1S(=O)(=O)NC(=O)Nc1nc(C)cc(C)n1,inactive,
Nc1ccccc1C(=O)OCCc1ccccc1,inactive,
N#Cc1cccc(C#N)c1,inactive,
O=C(O)CCCc1ccc(N(CCCl)CCCl)cc1,inactive,
Nc1cc(Cl)cc(Cl)c1,inactive,
COc1ncc(F)c2nc(S(=O)(=O)Nc3c(F)cccc3F)nn12,inactive,
COC(C)(C)CCC[C@H](C)C/C=C/C(C)=C/C(=O)OC(C)C,,112 µM (active)
[CH3][Sn]([CH3])([Cl])[Cl],inactive,
BrCBr,inactive,
CCc1cccc(C)c1N(C(=O)CCl)[C@@H](C)COC,inactive,
O=P1(NCCCl)OCCCN1CCCl (stereo not drawn),inactive,
CC(Cc1ccc(C(C)(C)C)cc1)CN1C[C@@H](C)O[C@@H](C)C1 (stereo partly drawn),,40.6 µM (active)
O=C(O)c1cc[c]([Hg][Cl])cc1,inactive,

Structure (SMILES),outcome,AC50
C[N+](C)(C)CC(=O)O,inactive,
O=S(=O)(c1ccccc1)c1ccccc1,inactive,
Clc1ccc(-c2ccccc2)cc1,,170 µM (active)
CN(C)C(=O)C(c1ccccc1)c1ccccc1,inactive,
C=CCc1ccc(OC(=O)Cc2ccccc2)c(OC)c1,inactive,
O=P(O)(Oc1ccccc1)Oc1ccccc1,inactive,
CC1CCCC1.[C-]#[O+].[C-]#[O+].[C-]#[O+].[Mn],inactive,
O=C(O)COc1ccccc1,inactive,
[Cl][Sb]([Cl])[Cl],,100 µM (active)
CCC(=O)c1ccc(Cl)cc1,inactive,
Cc1ccc(N(SC(F)(Cl)Cl)S(=O)(=O)N(C)C)cc1,inactive,
CC1(C)CC(=O)CC(C)(C)N1[O],inactive,
SCc1ccco1,,52 µM (active)
O=CNC(N1CCN(C(NC=O)C(Cl)(Cl)Cl)CC1)C(Cl)(Cl)Cl (stereo not drawn),inactive,
Oc1cc(Cl)ccc1Cl,inactive,
O=[N+]([O-])c1cc(C(F)(F)F)c(Cl)c([N+](=O)[O-])c1Cl,inactive,
C[C@]12CCC(=O)C(O)=C1CC[C@@H]1[C@@H]2CC[C@]2(C)C(=O)CC[C@@H]12,inactive,
CSc1nc(N=[N+]=[N-])nc(NC(C)C)n1,inactive,
O=[N+]([O-])O.O=[N+]([O-])O.[Cd],,5.97 µM (active)
